Screening data as filed in PubChem.
HP1b chromo inh – blocks HP1-beta chromodomain binding to methylated histone tails; Potency, µM (highest dose often 114 µM), usual class: inhibitors; P83916; AlphaScreen HP1-beta / biotin-H3K9me3 peptide binding; hit rate 0.56% among 390,000; note: nearly all actives have a fitted effect of over 70% in size
Target sequence (P83916 whole entry, looked up): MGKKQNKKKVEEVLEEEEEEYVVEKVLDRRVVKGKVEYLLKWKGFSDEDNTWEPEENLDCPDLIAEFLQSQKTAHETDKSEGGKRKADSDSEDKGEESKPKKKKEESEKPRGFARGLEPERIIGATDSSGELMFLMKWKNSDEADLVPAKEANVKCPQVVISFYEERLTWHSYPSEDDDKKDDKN
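Compound inhibition of the preformed complex between 50 nM HP1-beta and 50 nM biotinylated H3K9me3 peptide was read by AlphaScreen. Buffer was PBS pH 7.4 with 0.01% Tween-20. Incubations ran 30 min at room temperature, with 10 ug/mL donor/acceptor beads.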
JMJD2A Tudor – blocks the human JMJD2A Tudor domain; O75164; AlphaScreen JMJD2A-Tudor / H3K4me3 peptide binding; Potency, µM (titrated, usually from 114 µM), most hits filed as inhibitors; hit rate 4.4% among 390,000; note: nearly all actives have a fitted effect of over 50% in size
PLK1 PBD inh – PLK1 (human) polo-box domain binding inhibition | AID 720504 | Potency, µM, hits mostly inhibitors | P53350 | hit rate 2.8% among 360,000 | Plk1 PBD binding of FITC phosphopeptide, fluorescence polarization; note: series mostly up to about 57 µM; nearly all actives have a fitted effect of over 65% in size
BAZ2B block – inhibitors of human BAZ2B bromodomain; Q9UIF8; AlphaScreen BAZ2B-H3K14Ac peptide displacement; Potency, µM (doses to about 114 µM), hits mostly inhibitors; hit rate 4.4% among 360,000; AID 504333; note: nearly all actives have a fitted effect of over 60% in size
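Multi-concentration screen (max 110 uM) measuring displacement of acetylated histone H3 peptide from BAZ2B by AlphaScreen, using 50 nM protein, 50 nM peptide and 10 ug/mL streptavidin donor plus Ni-chelate acceptor beads.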
KAT2A inh – GCN5L2 (KAT2A) acetyltransferase inhibition; Q92830; GCN5L2 HAT assay, ThioGlo1 CoA-SH fluorescence; Potency, µM (top dose mostly 58.9 µM), most hits filed as inhibitors; hit rate 0.21% among 390,000
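ThioGlo1-coupled HAT assay: 20nM GCN5L2, 70uM acetyl-CoA, 75uM H3(1-25) peptide, pH 7.5. Fluorescence read at 340/540nm at start and after 20 min at room temperature.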
PI5P4Ka inh – inhibitors of human PI5P4K alpha; PI5P4Kalpha enzyme, ADP-Glo luminescence, 60 min; stronger effect = lower value; AID 652105; max response, %; hit rate 1.2% among 330,000; P48426; active = max response of -50% or lower; inconclusive = between -30% and -50%; inactive = -30% or higher; note: value at the top dose of about 77 µM
Target sequence (P48426 whole entry, looked up): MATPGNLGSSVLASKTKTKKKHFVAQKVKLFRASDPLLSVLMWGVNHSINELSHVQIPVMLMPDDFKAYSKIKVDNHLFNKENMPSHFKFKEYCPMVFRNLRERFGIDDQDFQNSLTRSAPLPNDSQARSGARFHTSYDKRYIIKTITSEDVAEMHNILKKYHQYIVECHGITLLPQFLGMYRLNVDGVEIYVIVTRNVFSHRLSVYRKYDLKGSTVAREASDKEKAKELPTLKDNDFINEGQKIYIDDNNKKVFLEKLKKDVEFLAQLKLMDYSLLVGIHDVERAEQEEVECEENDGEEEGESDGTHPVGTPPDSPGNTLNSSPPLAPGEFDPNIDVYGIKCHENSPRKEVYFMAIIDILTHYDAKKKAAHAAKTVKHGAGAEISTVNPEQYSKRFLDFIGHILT
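ADP-Glo luminescence end-point read after a 60 min room-temperature kinase reaction of PI5P4Kalpha plus substrate, initiated with ATP at 5 microM final. Buffer: 0.038 M HEPES pH 7.4, EGTA, 0.1% CHAPS, 5% DMSO.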
Each line names hits and unclear results; the compound was inactive in the other large screens; ! = not active in a repeat. Only some compounds are listed: those with a hit (about 7% of all), similar ones and a draw of the others. Unless noted, calls come from the whole dose curve; as a rule, active = well fitted curve in the direction sought with a large enough effect; inconclusive = small, poorly fitted or top-dose-only effect, or another doubt; inactive = no such curve, though single readings can be large; an effect the other way counts as inactive or inconclusive.

COc1cc(OC2CCN(C(C)=O)CC2)ccc1C(=O)N1CCC(N2C(=O)OCc3ccccc32)CC1	none (no result: HP1b chromo inh, JMJD2A Tudor, PLK1 PBD inh, BAZ2B block, PI5P4Ka inh)
Nn1c(Cc2cccc3ccccc23)n[nH]c1=S	HP1b chromo inh inconclusive, JMJD2A Tudor 10µM, PLK1 PBD inh 8.4µM
COc1ccccc1-n1c(O)c(/C=N/NC(=S)Nc2ccccc2)c(=O)[nH]c1=S	JMJD2A Tudor inconclusive, BAZ2B block inconclusive, PI5P4Ka inh -60.5
Cc1ccc(N2C(=O)NC(=O)/C(=C/c3cnc(-c4ccccc4)nc3)C2=O)cc1C	JMJD2A Tudor 79.4µM, PLK1 PBD inh 4.23µM, PI5P4Ka inh -51.7
COc1ccc([N+](=O)[O-])cc1CSc1ccccn1	PLK1 PBD inh inconclusive
Cc1ccc(N2C(=O)/C(=C/N3CCN(C(=O)c4ccco4)CC3)C(=O)NC2=S)cc1C	PLK1 PBD inh 24µM
CCOc1ccc(CN(CCc2ccc3c(c2)OCO3)Cc2ccc(CC)cc2)cc1	JMJD2A Tudor 22.4µM, BAZ2B block 70.8µM (no result: PLK1 PBD inh, PI5P4Ka inh)
O=C(c1ccco1)N1CCN(C(=O)c2ccc(COc3ccc(Cl)cc3Cl)o2)CC1	JMJD2A Tudor 89.1µM, PI5P4Ka inh inconclusive (no result: BAZ2B block, KAT2A inh)
O=C(c1ccc2nc(-c3ccco3)c(-c3ccco3)nc2c1)N1CCC2(CC1)OCCO2	JMJD2A Tudor 89µM, BAZ2B block 56µM
C=C[C@H]1CN2CC[C@H]1C[C@H]2c1[nH]c2ccccc2c1CCO	none (no result: HP1b chromo inh, JMJD2A Tudor, PLK1 PBD inh, BAZ2B block, PI5P4Ka inh)
c1cc[n+]2c(c1)-c1cccc[n+]1CC2	none (no result: HP1b chromo inh, JMJD2A Tudor, PLK1 PBD inh, BAZ2B block, PI5P4Ka inh)
Nc1ncnc2c1ncn2[C@@H]1O[C@H](COP(=O)(O)OP(=O)(O)OP(=O)(O)O)[C@@H](O)[C@H]1O	JMJD2A Tudor inconclusive
COc1ccc(NC(=O)N2CCC3(CC2)CCN(C(=O)Oc2ccccc2)CC3)cc1	none (no result: HP1b chromo inh, JMJD2A Tudor, PLK1 PBD inh, BAZ2B block, PI5P4Ka inh)
O=C(NCc1ccccc1)c1cccc(Nc2nc3ccccc3n3nnnc23)c1	HP1b chromo inh inconclusive (no result: PLK1 PBD inh, PI5P4Ka inh)
CCCc1[nH][nH]c(=O)c1C(c1ccc(Cl)cc1)C(C#N)C#N (stereo unspecified)	JMJD2A Tudor inconclusive, PLK1 PBD inh 21µM (no result: PI5P4Ka inh)
COc1ccc2c3c1OC1C(O)C=CC4C(C2)[N+](C)(C)CCC341 (stereo unspecified)	HP1b chromo inh inconclusive, JMJD2A Tudor 16µM, PLK1 PBD inh inconclusive, BAZ2B block 22µM, KAT2A inh inconclusive, PI5P4Ka inh inconclusive
COc1ccc(OC)c(-n2c(O)c(/C=C3\C(C)=Nc4ccccc43)c(=O)[nH]c2=O)c1	PLK1 PBD inh inconclusive
O=C(O)COc1ccc(Cl)cc1Cl	PLK1 PBD inh inconclusive (no result: BAZ2B block)
COC(=O)C1=Nc2ccccc2/C1=C\c1c(O)n(-c2ccc(OC)cc2)c(=O)[nH]c1=O	JMJD2A Tudor inconclusive, PLK1 PBD inh 3.4µM, BAZ2B block 79µM (no result: PI5P4Ka inh)
O=C(c1ccccc1)c1cn(CC(=O)N2CCCC2)c2ccccc12	none
Cc1ccc(-n2c(O)c(/C=N/NC(=O)c3ccncc3)c(=O)[nH]c2=O)cc1C	JMJD2A Tudor 56.2µM, BAZ2B block 50.1µM
CC1(C)C(O)CC(=O)[C@]2(C)C1CC(=O)[C@]1(C)C2CC[C@@]2(C)C(c3ccoc3)OC(=O)C3O[C@@]321 (stereo partly specified)	none (no result: HP1b chromo inh, JMJD2A Tudor, PLK1 PBD inh, BAZ2B block, PI5P4Ka inh)
CCOc1ccc(N=Cc2c(O)n(-c3ccc(C)c(C)c3)c(=O)[nH]c2=O)cc1	none
CCCN(C(=O)c1cc2c(=O)oc3ccccc3c2s1)c1cccc(Cl)c1	JMJD2A Tudor inconclusive (no result: PLK1 PBD inh, PI5P4Ka inh)
CN1C(=O)/C(=C\N2CCc3ccccc32)C(=O)NC1=S	JMJD2A Tudor inconclusive, PI5P4Ka inh inconclusive
O=C(N/N=C/c1c(O)n(CCc2ccccc2)c(=O)[nH]c1=O)c1ccncc1	BAZ2B block 56.2µM, PI5P4Ka inh -76.7
O=C(N/N=C/c1c(O)n(Cc2ccccc2)c(=O)[nH]c1=O)c1ccccc1O	JMJD2A Tudor inconclusive, BAZ2B block inconclusive, PI5P4Ka inh -69.9
CCCC(=O)O[C@@H]1[C@@H](C)[C@@]2(O)[C@@H](C=C(CO)C[C@@]3(O)C(=O)C(C)=C[C@@H]23)[C@@H]2C(C)(C)[C@]12OC(=O)CCC	none (no result: HP1b chromo inh, JMJD2A Tudor, PLK1 PBD inh, BAZ2B block, PI5P4Ka inh)
COc1cc2c(cc1O)C[C@H]1NCCc3cc4c(c-2c31)OCO4	JMJD2A Tudor 22.4µM, BAZ2B block 22.4µM
CCOc1ccc(CN(CCc2ccc3c(c2)OCO3)Cc2cc(OC)ccc2O)cc1	HP1b chromo inh inconclusive, JMJD2A Tudor 22.4µM, BAZ2B block inconclusive (no result: PLK1 PBD inh, PI5P4Ka inh)
O=C1/C(=C\c2ccccc2)C[C@@]2(O)[C@H]3Cc4ccc(O)c5c4[C@@]2(CCN3CC2CC2)[C@@H]1O5	none (no result: HP1b chromo inh, JMJD2A Tudor, PLK1 PBD inh, BAZ2B block, PI5P4Ka inh)
Cc1cc(/C=C2\C(=O)NC(=O)N(c3cccc(Br)c3)C2=O)c(C)n1C	none
O=c1[nH]c(=S)[nH]c(O)c1/C=C1/C=c2ccccc2=N1	JMJD2A Tudor inconclusive, PLK1 PBD inh 1.34µM, BAZ2B block inconclusive, KAT2A inh inconclusive, PI5P4Ka inh inconclusive
CN(C)C(=O)OCc1n(C)cc[n+]1C	none
COc1ccc(N2CC(C(=O)NCc3ccco3)CC2=O)cc1 (stereo unspecified)	JMJD2A Tudor inconclusive
O=c1[nH]c(=O)n(Cc2ccccc2)c(O)c1/C=N/NCCO	JMJD2A Tudor 56.2µM, BAZ2B block 50.1µM
CCOc1ccc(CN(CCc2ccc3c(c2)OCO3)Cc2cccc(C)c2)cc1	HP1b chromo inh inconclusive, JMJD2A Tudor 22.4µM, BAZ2B block inconclusive (no result: PLK1 PBD inh, PI5P4Ka inh)
O=C(c1c[nH]cc1-c1ccccc1)c1cccc2ccccc12	HP1b chromo inh inconclusive, BAZ2B block 25µM
C=CCN1C(=O)NC(=O)/C(=C/c2cc3c4c(c2)CCCN4CCC3)C1=O	HP1b chromo inh 20µM, JMJD2A Tudor inconclusive, PLK1 PBD inh inconclusive, BAZ2B block 50µM, PI5P4Ka inh inconclusive
Cc1ccc2nc(C)n(-c3ccc(F)cc3)c(=O)c2c1	PLK1 PBD inh 21µM
CCOC(=O)c1ccc(N2C(=O)c3n[nH]c(-c4cccs4)c3C2c2ccc(C(C)(C)C)cc2)cc1 (stereo unspecified)	JMJD2A Tudor inconclusive (no result: PLK1 PBD inh, BAZ2B block, PI5P4Ka inh)
O=C(COc1ccccc1/C=C1/NC(=O)NC1=O)Nc1ccccc1	PLK1 PBD inh 3.36µM, PI5P4Ka inh inconclusive
CCOC(=O)c1cc2c(cn1)[C@@H](CCO)NC2	JMJD2A Tudor 44.7µM (no result: BAZ2B block, KAT2A inh)
CO[C@@H](C)[C@](O)(C(=O)OCC1=CCN2CC[C@@H](O)[C@H]12)C(C)C	none (no result: HP1b chromo inh, JMJD2A Tudor, PLK1 PBD inh, BAZ2B block, PI5P4Ka inh)
C=CCN1C(=O)NC(=O)/C(=C/c2cnc(SC)nc2)C1=O	JMJD2A Tudor 79µM, PLK1 PBD inh 11µM, PI5P4Ka inh -57
